“And” between values parts separate entries of the source, which are not always exact repeats. Identical values can stand only once. A number with no mark means an inactive call. The source made the active and inactive calls. No stated cut-off is given here; in the data, active means remaining activity below about 50%; inactive means the rest.
Each compound was assayed against Phospholipase D1 (Homo sapiens) (UniProt Q13393) (assay: cellular phospholipase D1 activity inhibition – Calu-1 cells, single concentration (AID 602144;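 further: tested at 200 nM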)). Settings: cellular PLD1 activity, stronger effect = lower value.
Phospholipase D1 (Homo sapiens), sequence (Q13393 whole entry, looked up): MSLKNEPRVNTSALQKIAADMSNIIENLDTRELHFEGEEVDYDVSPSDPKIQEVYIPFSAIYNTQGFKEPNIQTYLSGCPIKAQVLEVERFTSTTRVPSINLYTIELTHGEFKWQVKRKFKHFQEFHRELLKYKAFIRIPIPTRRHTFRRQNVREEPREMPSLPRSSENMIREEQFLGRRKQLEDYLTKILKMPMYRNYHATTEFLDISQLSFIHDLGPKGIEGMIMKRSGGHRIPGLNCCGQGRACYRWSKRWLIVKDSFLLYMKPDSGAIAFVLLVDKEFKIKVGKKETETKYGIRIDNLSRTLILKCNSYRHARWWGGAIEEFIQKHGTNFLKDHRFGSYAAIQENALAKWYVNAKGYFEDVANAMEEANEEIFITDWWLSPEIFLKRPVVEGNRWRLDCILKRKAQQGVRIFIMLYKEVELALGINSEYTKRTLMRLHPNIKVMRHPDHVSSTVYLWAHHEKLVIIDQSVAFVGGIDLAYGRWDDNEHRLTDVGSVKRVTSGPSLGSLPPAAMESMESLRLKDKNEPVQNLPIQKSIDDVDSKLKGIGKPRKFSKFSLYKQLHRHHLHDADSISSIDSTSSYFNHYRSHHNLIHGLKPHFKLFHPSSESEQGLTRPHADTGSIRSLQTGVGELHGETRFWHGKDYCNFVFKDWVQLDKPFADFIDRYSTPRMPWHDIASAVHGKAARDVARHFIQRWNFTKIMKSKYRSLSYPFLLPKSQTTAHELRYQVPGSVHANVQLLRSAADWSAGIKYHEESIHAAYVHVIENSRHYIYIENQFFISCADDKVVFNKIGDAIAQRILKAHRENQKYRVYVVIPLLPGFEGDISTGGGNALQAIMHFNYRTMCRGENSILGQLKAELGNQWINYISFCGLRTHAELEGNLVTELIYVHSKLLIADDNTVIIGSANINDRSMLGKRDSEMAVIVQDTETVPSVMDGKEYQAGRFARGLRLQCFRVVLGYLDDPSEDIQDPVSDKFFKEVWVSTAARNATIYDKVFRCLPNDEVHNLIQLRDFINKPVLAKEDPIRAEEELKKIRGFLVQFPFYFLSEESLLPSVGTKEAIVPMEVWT
Phospholipase D1 (Homo sapiens), sequence (Q13393 whole entry, looked up): as above
`COc1cccc(N2CCN(CCNC(=O)c3ccc(C)cc3)CC2)c1` showed a remaining activity of 84.8%.
With `O=C(NCCN1CCC(n2c(=O)[nH]c3ccccc32)CC1)Nc1ccccc1F` the remaining activity was 102%.
`O=C(NCCN1CCC(n2c(=O)[nH]c3ccccc32)CC1)c1cc2ccc3ccccc3c2c2ccccc12` showed a remaining activity of 76.6%.
Compound `O=C(NCCN1CCC(n2c(=O)[nH]c3ccccc32)CC1)c1ncccn1` has a remaining activity of 120%.
`O=C(NCCN1CCC(n2c(=O)[nH]c3ccccc32)CC1)Nc1cccc(C(F)(F)F)c1` showed a remaining activity of 135%.
Compound `O=C(NCCN1CCC(n2nnc3ccccc32)CC1)C1CC1c1ccccc1` (stereo unspecified) has a remaining activity of 52.7%.
`CCCS(=O)(=O)NCCN1CCC(n2c(=O)[nH]c3ccccc32)CC1` gave a remaining activity of 120%.
`O=C(NCCN1CCC(n2c(=O)[nH]c3ccccc32)CC1)C1C=Cc2ccccc2C1` (stereo unspecified) was tested, and the remaining activity was 33% (active).
For `Cc1ccc(C(=O)NCCN2CCC(n3c(=O)[nH]c4cc(Br)ccc43)CC2)cc1`, the remaining activity was 3.74% (active).
In the case of `C[C@@H](NC(=O)NCCN1CCC(n2c(=O)[nH]c3ccccc32)CC1)c1ccccc1`, the remaining activity is reported as 131% and 118%.
Compound `O=C(NCCN1CCC(n2nnc3ccccc32)CC1)c1cnc2ccccc2c1` has a remaining activity of 79.2%.
Compound `COc1ccccc1NC(=S)NCCN1CCC(n2c(=O)[nH]c3ccccc32)CC1` has a remaining activity of 152%.
`O=c1[nH]c2ccccc2n1C1CCN(CCNC(=S)Nc2ccccc2F)CC1` was tested, and the remaining activity was 109%.
`O=C(NCCN1CCC2(C=Cc3ccccc32)CC1)[C@H]1C[C@@H]1c1ccccc1` gave a remaining activity of 107%.
For `CCOC(=O)CNC(=O)NCCN1CCC(n2c(=O)[nH]c3ccccc32)CC1`, the remaining activity was 136%.
For `O=C(NCCN1CCC(C(=O)NCC2CC2)CC1)c1ccc2ccccc2c1`, the remaining activity was 106%.
Compound `O=C(N[C@@H](Cc1ccccc1)CN1CCC(n2c(=O)[nH]c3ccccc32)CC1)c1ccc2ccccc2c1` has a remaining activity of 113%.
With `COc1cccc(C(=O)NCCN2CCC(n3c(=O)[nH]c4ccccc43)CC2)n1` the remaining activity was 39.7% (active).
For `O=C(Cc1ccc2ccccc2c1)NCCN1CCC(n2c(=O)[nH]c3ccccc32)CC1`, the remaining activity was 87.7%.
In the case of `C[C@@H](CN1CCC(n2c(=O)[nH]c3cc(I)ccc32)CC1)NC(=O)c1ccc2ccccc2c1`, the remaining activity is reported as 20.1% (active).
With `CN(C)c1cccc2c(S(=O)(=O)NCCN3CCC(n4c(=O)[nH]c5ccccc54)CC3)cccc12` the remaining activity was 127%.
`C[C@H](N)CN1CCC(c2nc3ccccc3n2C)CC1` (tested in a mixture with another compound) showed a remaining activity of 88.8%.
Compound `O=C(NCCN1CCC(n2c(=O)[nH]c3ccccc32)CC1)c1ccc2c(c1)CCCC2` has a remaining activity of 83.6%.
`C[C@H](CN1CCC2(CC1)CNCc1ccccc12)NC(=O)c1cnc2ccccc2c1` showed a remaining activity of 69%.
For `Cn1c(=O)n(C2CCN(CCNC(=O)c3ccc(F)cc3)CC2)c2ccccc21`, the remaining activity was 84.4%.
In the case of `O=C(NCCN1CCC(n2c(=O)[nH]c3ccccc32)CC1)c1ccc2ccc3c4c2c1CC=C4CC=C3`, the remaining activity is reported as 95.6%.
